Many of the other results were omitted from the sample, so hits are more common in it than they were.
KDM5B inh: blocks human KDM5B histone demethylase activity; Q9UGL1; KDM5B demethylase, FDH-coupled NADH fluorescence (FDH is formaldehyde dehydrogenase); Potency, µM (doses to about 57.7 µM), actives largely listed as inhibitors; hit rate 2.6% among 220,000; active means well fitted inhibition curve with a large enough effect; further: nearly all actives have a fitted effect of over 70% in size
Target sequence (Q9UGL1 whole entry, looked up): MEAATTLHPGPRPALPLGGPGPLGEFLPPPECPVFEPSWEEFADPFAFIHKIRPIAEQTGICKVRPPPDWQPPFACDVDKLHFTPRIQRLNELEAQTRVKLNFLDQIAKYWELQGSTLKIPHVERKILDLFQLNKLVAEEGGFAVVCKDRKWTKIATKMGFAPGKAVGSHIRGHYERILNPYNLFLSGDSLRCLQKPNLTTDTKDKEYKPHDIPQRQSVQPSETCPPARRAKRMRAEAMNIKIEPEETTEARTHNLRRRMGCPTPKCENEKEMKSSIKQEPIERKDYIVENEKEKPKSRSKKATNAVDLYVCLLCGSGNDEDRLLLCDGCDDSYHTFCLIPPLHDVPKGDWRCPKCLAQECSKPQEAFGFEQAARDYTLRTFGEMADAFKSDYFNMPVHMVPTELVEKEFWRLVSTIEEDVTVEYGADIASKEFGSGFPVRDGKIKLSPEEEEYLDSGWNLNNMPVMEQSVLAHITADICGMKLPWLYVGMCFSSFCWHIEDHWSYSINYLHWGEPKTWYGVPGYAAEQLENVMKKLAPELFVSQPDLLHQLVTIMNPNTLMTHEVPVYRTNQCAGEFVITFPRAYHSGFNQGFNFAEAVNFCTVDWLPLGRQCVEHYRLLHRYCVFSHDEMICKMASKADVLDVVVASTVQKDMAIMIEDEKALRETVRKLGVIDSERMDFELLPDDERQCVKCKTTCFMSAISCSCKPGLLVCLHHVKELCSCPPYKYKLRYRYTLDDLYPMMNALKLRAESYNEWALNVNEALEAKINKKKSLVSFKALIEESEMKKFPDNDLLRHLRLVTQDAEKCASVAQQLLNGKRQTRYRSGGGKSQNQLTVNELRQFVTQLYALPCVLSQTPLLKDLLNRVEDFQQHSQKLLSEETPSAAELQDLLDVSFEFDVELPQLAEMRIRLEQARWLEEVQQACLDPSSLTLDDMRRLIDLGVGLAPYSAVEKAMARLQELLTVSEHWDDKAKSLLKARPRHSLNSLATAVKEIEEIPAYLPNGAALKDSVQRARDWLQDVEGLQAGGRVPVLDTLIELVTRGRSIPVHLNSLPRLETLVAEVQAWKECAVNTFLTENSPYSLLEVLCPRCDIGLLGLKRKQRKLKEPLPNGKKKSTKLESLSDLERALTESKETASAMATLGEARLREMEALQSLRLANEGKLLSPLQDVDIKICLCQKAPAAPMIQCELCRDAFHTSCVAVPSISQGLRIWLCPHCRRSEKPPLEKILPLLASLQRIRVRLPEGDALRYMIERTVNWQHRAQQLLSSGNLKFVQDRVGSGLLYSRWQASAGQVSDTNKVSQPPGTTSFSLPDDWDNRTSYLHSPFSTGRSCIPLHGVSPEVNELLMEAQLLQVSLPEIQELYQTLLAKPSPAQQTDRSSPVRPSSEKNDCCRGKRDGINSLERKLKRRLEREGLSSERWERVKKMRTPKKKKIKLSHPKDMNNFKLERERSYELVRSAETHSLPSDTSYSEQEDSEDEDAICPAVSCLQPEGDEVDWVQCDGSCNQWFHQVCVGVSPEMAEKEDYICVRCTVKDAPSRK
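Coupled FDH/NAD⁺ fluorescence readout. KDM5BΔAP 200 nM final; compound titration, 10 min RT preincubation; substrate mix 12.5 µM H3K4me3, 25 µM 2-OG, 50 µM Fe(II), 100 µM ascorbate, 0.25 mM NAD⁺, 0.25 U/mL FDH; ΔRFU over 30 min.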
Hits are given with their value.

What do the screens show for `Cc1noc(C)c1CCC(=O)NC1CCCc2c1[nH]c1c(Cl)cccc21` (stereo not given)?
KDM5B inh: inactive

Results for Cc1nn2c(c1-c1ccccc1-c1ccccc1)N(Cc1ccc(C(=O)O)s1)CCC2 ?
KDM5B inh: inactive

How did CCCS(=O)(=O)N1CC(=O)N(c2cccc(Cl)c2C)C(C)(C(=O)NC2CCCC2)C1 (stereo not given) do in these assays?
KDM5B inh: inactive

What do the screens show for `CCOC(=O)c1c(-c2ccc(Br)cc2)csc1NC(=O)c1ccc(F)cc1`?
KDM5B inh: inactive

What do the screens show for `COc1ccc(CN[C@H]2[C@H](O)[C@H](O)C[C@@H]2c2cccnc2)cc1`?
KDM5B inh: inactive

How did CC1(C(=O)NCc2cc3n(n2)CCCN(S(C)(=O)=O)C3)CCCCO1 (stereo not given) do in these assays?
KDM5B inh: inactive

What do the screens show for `O=C(NC1CC1)C1CC(=O)N(c2n[nH]c3cccc(F)c23)C1` (stereo not given)?
KDM5B inh: inactive

Results for COc1ccc2c(c1)CCN=C2C[C@H]1CN(C(=O)c2ccccc2)CC[C@H]1CC(=O)O ?
KDM5B inh: 28µM

How did Cc1ccccc1C(=O)NCCc1c[nH]c2ccccc12 do in these assays?
KDM5B inh: inactive

How did COc1ccc(F)cc1S(=O)(=O)N1CCc2nn(CC3CC3)c(=O)n2CC1 do in these assays?
KDM5B inh: inactive

How did COc1ccc(CC(=O)N2CC[C@@H](CC(=O)O)[C@@H](CCN3CCC(n4c(=O)[nH]c5ccccc54)CC3)C2)cc1 do in these assays?
KDM5B inh: inactive

What do the screens show for `CN(CC1CCOC1)S(=O)(=O)c1cccc(C(F)(F)F)c1` (stereo not given)?
KDM5B inh: inactive

Results for Cc1ccccc1OCC(=O)OCC(=O)c1ccc(Cl)cc1 ?
KDM5B inh: inactive

What do the screens show for `CCCCn1c(N)c(N(C)C(=O)C2=NN(c3cccc(C)c3)C(=O)CC2)c(=O)[nH]c1=O`?
KDM5B inh: inactive

Results for O=C(Nc1ccc(F)cc1)C1CCN(c2nc3ccccc3nc2C(F)(F)F)CC1 ?
KDM5B inh: inactive

How did CN(C)Cc1ccc2c(c1)c(OC(C)(C)C(=O)NCCN1CCOCC1)nn2Cc1ccccc1 do in these assays?
KDM5B inh: 22µM

Results for O=C(c1cnn2ncccc12)N1CCOCC1 ?
KDM5B inh: inactive

Results for COc1ccc(C(=O)N2CCc3ccc(C(=O)Nc4ccc(OC)cc4C)cc32)cc1 ?
KDM5B inh: inactive

How did Cc1ccc2nc(/C(C#N)=C/c3ccc(OCc4ccc(Cl)cc4Cl)cc3)[nH]c2c1 do in these assays?
KDM5B inh: inactive

How did O=C(c1cc(F)ccc1F)N1CC(Oc2cccc(-c3nc(-c4ccccc4)no3)c2)C1 do in these assays?
KDM5B inh: inactive

What do the screens show for `COc1cc(F)ccc1-c1cc2c(nc1-c1ccccc1)nc(C(=O)NCCN(C)C)n2C`?
KDM5B inh: 32µM

How did Cc1ccc2[nH]c(=O)c(CCC(=O)N(C)Cc3cn(C)nc3C)cc2c1 do in these assays?
KDM5B inh: 32µM

How did Cc1cccc(NC(=O)C2CC(=O)N(c3n[nH]c4cccc(F)c34)C2)c1C (stereo not given) do in these assays?
KDM5B inh: inactive

Results for COc1ncccc1-c1ccnc(-c2nnc(C)n2-c2ccccc2)c1 ?
KDM5B inh: 32µM

How did CCc1cccc2c(C(=O)CSc3nnnn3C3CCCC3)c[nH]c12 do in these assays?
KDM5B inh: inactive

Results for CC(C)c1nc2c(c(-c3ccc(O)cc3)n1)CN(Cc1ccc(OC(F)(F)F)cc1)CC2 ?
KDM5B inh: 18µM

How did O=C(Cn1ncn2c(cc3ccccc32)c1=O)NCc1ccc(F)cc1 do in these assays?
KDM5B inh: inactive

How did O=C(Nc1ccc(Cl)cc1)c1ccc2oc(=O)n(Cc3ccccc3)c2c1 do in these assays?
KDM5B inh: inactive

What do the screens show for `COC(=O)C1CN(C(=O)C(C)Oc2ccc(C)c(C)c2)c2ccccc2O1` (stereo not given)?
KDM5B inh: inactive

How did COc1ccccc1-c1nc2nccc(-c3cc(OC)c(OC)c(OC)c3)n2n1 do in these assays?
KDM5B inh: 25µM

Results for CCN(CC(=O)Nc1c(F)cccc1F)C(=O)c1cccnc1SC ?
KDM5B inh: inactive

What do the screens show for `CCN(CC)CCNC(=O)Cc1n[nH]c(=O)c2ccccc12`?
KDM5B inh: inactive

Results for COc1cccc(CN2CCCOCCNC(=O)CC2)c1OC ?
KDM5B inh: inactive

What do the screens show for `COc1ccc(S(=O)(=O)N2C[C@@H]3C[C@H](C2)c2c(NC(=O)Nc4ccccc4)ccc(=O)n2C3)cc1`?
KDM5B inh: inactive

How did O=C(c1cccc(C(F)(F)F)c1)N1CCC(c2n[nH]c(=O)n2-c2ccccc2)CC1 do in these assays?
KDM5B inh: inactive

Results for Cc1nn2c(c1-c1ccccc1-c1ccccc1)N(C(=O)c1ccnn1C)CCC2 ?
KDM5B inh: inactive

What do the screens show for `O[C@]12CCNC[C@H]1CN(Cc1ccc(C(F)(F)F)cc1F)CC2`?
KDM5B inh: inactive

How did O=C1N(CCc2ccccc2)c2ccccc2C12CCN(CC1CC1)C2 (stereo not given) do in these assays?
KDM5B inh: inactive

Results for CC(C)(C)NC(=O)N1CCC2(CC1)CC(Cc1cccc(F)c1)CCO2 (stereo not given) ?
KDM5B inh: inactive

How did COc1cccc(-c2cccc(CCOc3cnc4c(ccn4CC(=O)O)c3)c2)c1 do in these assays?
KDM5B inh: 32µM

What do the screens show for `O=C(c1cc(-c2ccc(Cl)cc2Cl)on1)N1CCCC1`?
KDM5B inh: inactive

What do the screens show for `Cc1cc(C)c2nc(SCC(=O)N3CCCC3)cc(C)c2c1`?
KDM5B inh: inactive

What do the screens show for `COc1ccc(NC(=O)CCc2cc3cc(C)ccc3[nH]c2=O)c(OC)c1`?
KDM5B inh: inactive

What do the screens show for `O=C([C@@H]1C[C@H](F)CN1S(=O)(=O)Cc1cccc(Cl)c1)N1CCc2ccccc2C1`?
KDM5B inh: inactive

Results for Cc1ncc(CO)c(CN2CCC3(Cc4ccccc4CNC3=O)C2)c1O (stereo not given) ?
KDM5B inh: 79µM

Results for O=C(NCc1nnc2ccc(-c3ccc(Cl)cc3)nn12)C1(c2ccccc2)CC1 ?
KDM5B inh: 20µM

Results for Cc1nn2c(c1-c1ccccc1-c1ccccc1)N(CCC(C)C)CCC2 ?
KDM5B inh: 6.3µM

What do the screens show for `COc1ccc2[nH]c(=O)c(CCC(=O)NCCN3CCCCCC3)cc2c1`?
KDM5B inh: 28µM

How did O=C(C1CC(=O)N(c2n[nH]c3cccc(F)c23)C1)N1CCCC1 (stereo not given) do in these assays?
KDM5B inh: inactive

What do the screens show for `Cc1ccc(NS(=O)(=O)c2ccccc2)c(=O)n1CC(=O)N1CCN(CC(C)C)CC1`?
KDM5B inh: inactive

How did Cc1cccc(-c2cccc(NC(=O)C3CCCN(C(=O)c4cccc(C)n4)C3)c2)c1 (stereo not given) do in these assays?
KDM5B inh: inactive

Results for COCCOC1CCN(C(=O)c2ccc3[nH]ccc3c2)CC1 ?
KDM5B inh: inactive

How did CC(C(=O)N1CCN(c2cc(-c3ccc(Cl)cc3)[nH]n2)CC1)c1ccccc1 (stereo not given) do in these assays?
KDM5B inh: inactive

What do the screens show for `O=C(Cc1cccc(F)c1)NCc1nnc2c(-c3nc(C4CC4)no3)cccn12`?
KDM5B inh: 32µM

How did Cc1ccc(-n2nc(C)c([C@@H]3C=C[C@@H](NC(=O)CC(C)(C)CC(=O)O)C3)c2C)cc1Cl do in these assays?
KDM5B inh: inactive

What do the screens show for `O=C(O)c1cccc(-c2ccc(F)cc2)c1`?
KDM5B inh: inactive

How did CCOC(=O)c1c(C)oc2ncn(Cc3nc(-c4cccnc4)no3)c(=O)c12 do in these assays?
KDM5B inh: inactive

Screening data as filed in PubChem BioAssay.
